Sampled rows, rich in hits. Any-hit rate of the full collection: about 6.9%.
MPTP inh: inhibitors of mitochondrial permeability transition pore; isolated mouse mitochondria, Ca2+ swelling absorbance, 30 min; inhibition, % at 10 µM; 360,000 compounds, 1.4% hits; AID 602449;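 active means inhibition of 50% or more, scaled per plate between neutral and stimulator controls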;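 further: 0% = DMSO wells given calcium and 100% = 1 mM EGTA wells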
GRIN3A LBD mod: NR3A (human) ligand-binding domain modulation | 340,000 compounds, 2.5% hits | Tm shift relative to glycine control, % at 25 µM | NR3A LBD differential scanning fluorimetry, Tm shift; 0% = protein alone, 100% = glycine-bound protein;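 active means melting temperature shift of at least 10% of the positive control shift, at one fixed dose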
SKKanGAS inh: inhibitors of SKKanGAS S. pyogenes growth in kanamycin (SK-promoter or general growth effect); inhibition, % at 7.5 µM; 300,000 compounds, 1.3% hits; BacTiter-Glo, 6 h;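 active means mean replicate score, as percent of positive control median, at least 50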;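 further: strain carries kanamycin resistance gene driven by streptokinase promoter and grows in 40 µg/ml kanamycin; loss of luminescence reflects streptokinase promoter inhibition or plain growth inhibition; 0% = median of DMSO wells and 100% = positive control at its reference dose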
CSC inhib: cancer stem cell inhibition; cancer stem cell-like cells viability, luminescence; 300,000 compounds, 1.1% hits; AID 2717; inhibition, % at 7.5 µM; in the data active means inhibition above about 75%; tested in HMLE shEcad cells
Beta apoptosis: beta cell apoptosis inhibition | protection from apoptosis, % (concentration not given with the values) | INS-1E cytokine-induced death, ATP luminescence, 48 h; percent of positive-control rescue, neutral wells zero | 300,000 compounds, 0.8% hits | AID 435005;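 active means Every replicate reaches about 75%, or at least half do and their mean reaches it too, limit read from the data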;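 further: 0% = cytokine-treated negative control wells and 100% = positive control rescue; higher means more ATP so stronger rescue from cytokine killing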
Mdm2 MdmX PPI: inhibitors of human Mdm2/MdmX interaction; O15151+Q00987; SaOS-2 split-luciferase Mdm2/MdmX complementation, luminescence; inhibition, % at 8 µM; 330,000 compounds, 3% hits;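 active means inhibition of at least 50% at 8 µM in the primary screen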
Target sequence (O15151 whole entry, looked up): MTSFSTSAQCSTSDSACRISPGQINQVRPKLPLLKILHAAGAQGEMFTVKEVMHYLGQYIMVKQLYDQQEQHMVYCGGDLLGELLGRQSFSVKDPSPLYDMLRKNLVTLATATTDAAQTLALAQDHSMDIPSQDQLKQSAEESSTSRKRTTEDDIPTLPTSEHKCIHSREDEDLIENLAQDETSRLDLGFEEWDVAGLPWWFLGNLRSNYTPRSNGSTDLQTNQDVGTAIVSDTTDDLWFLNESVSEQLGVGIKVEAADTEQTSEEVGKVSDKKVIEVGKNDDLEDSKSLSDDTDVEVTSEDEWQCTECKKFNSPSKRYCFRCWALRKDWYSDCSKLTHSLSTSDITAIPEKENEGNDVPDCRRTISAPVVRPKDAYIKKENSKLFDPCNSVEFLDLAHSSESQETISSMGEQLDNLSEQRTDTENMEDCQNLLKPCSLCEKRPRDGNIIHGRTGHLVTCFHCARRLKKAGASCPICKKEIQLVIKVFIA
Target sequence (Q00987 whole entry, looked up): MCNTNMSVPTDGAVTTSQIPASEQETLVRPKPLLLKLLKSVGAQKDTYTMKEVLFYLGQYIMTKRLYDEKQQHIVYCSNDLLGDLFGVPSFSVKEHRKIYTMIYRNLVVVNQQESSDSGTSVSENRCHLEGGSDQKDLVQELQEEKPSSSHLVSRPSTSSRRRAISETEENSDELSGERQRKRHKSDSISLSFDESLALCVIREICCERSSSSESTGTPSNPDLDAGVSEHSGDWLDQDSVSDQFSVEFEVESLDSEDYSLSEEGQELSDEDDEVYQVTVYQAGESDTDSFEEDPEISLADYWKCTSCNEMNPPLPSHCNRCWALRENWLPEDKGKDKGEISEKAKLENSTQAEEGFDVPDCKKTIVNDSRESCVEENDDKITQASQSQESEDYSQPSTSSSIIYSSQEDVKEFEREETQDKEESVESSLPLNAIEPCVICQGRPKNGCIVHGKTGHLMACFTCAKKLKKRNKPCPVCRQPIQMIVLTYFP
Mdm2-MdmX conf: confirmation of human Mdm2/MdmX interaction inhibitors | shares compounds with Mdm2 MdmX PPI | Mdm2-MdmX binding, luminescent assay | inhibition, % at 8 µM | 10,000 compounds, 55% hits | AID 489028; in the data active means inhibition above about 40%
FLuc counter: counter-screen for Mdm2/MdmX inhibitors: full-length luciferase | shares compounds with Mdm2 MdmX PPI | SaOS-2 full-length luciferase counterscreen, luminescence | inhibition, % at 8 µM | 6,200 compounds, 77% hits | AID 504607;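 active means mean inhibition at 8 µM reaching about 37%, which flags the compound as non-specific, limit read from the data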;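 further: p53-null SaOS-2 cells with luciferase driven by a doxycycline-inducible promoter; compound on cells about two nights before reading with doxycycline added after day one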
An asterisk follows results filed as active; / = not tested or not shown.

SMILES	MPTP inh	GRIN3A LBD mod	SKKanGAS inh	CSC inhib	Beta apoptosis	Mdm2 MdmX PPI	Mdm2-MdmX conf	FLuc counter
CC(=O)c1cccc(NC(=S)N2CCN(CCN3C(=O)c4cccc5cccc(c45)C3=O)CC2)c1	-0.8	-1.5	5.6	4.0	48.1	65.5*	-29.2	/
CC(C)(C)NC(=O)C(c1ccc(-c2ccccc2)cc1)N(C[C@H]1CC[C@@H]([C@@H]2CC[C@H](CO)O2)O1)C(=O)c1ccc(-c2ccccc2)cc1 (stereo not given in full)	-1.1	29.9*	/	/	/	88.2*	46.6*	52.0*
CCCC(=NCCc1c(C)[nH]c2ccccc12)C1=C(O)CC(c2ccccc2)CC1=O (stereo not given)	1.0	-4.5	19.3	/	25.6	51.7*	52.9*	55.4*
C/C(=N\NC(=O)c1cc2ccccc2cc1O)c1ccccn1	1.5	-7.6	101.9*	-9.5	98.7*	52.8*	54.1*	24.3
O=c1c2cc(Cl)ccc2nc(-c2ccc(Cl)c(Cl)c2)n1O	36.3	-0.5	74.5*	120.1*	38.1	72.1*	83.2*	21.3
Clc1nssc1=Nc1ccc(Br)cc1	7.6	8.2	0.4	/	/	/	/	/
CNC(=S)N(CCCN(C)C)Cc1cc2cc3c(cc2[nH]c1=O)OCCO3	-2.0	0.3	0.7	2.1	-3.4	-0.9	/	/
Cc1cc(C(=O)COC(=O)C2=COCCO2)c(C)n1-c1ccccc1	-0.6	-2.8	/	2.5	-4.0	83.1*	84.0*	31.6
O=c1oc(-c2ccccc2F)nc2scc(-c3ccccc3)c12	2.1	1.9	-0.7	11.7	8.6	53.1*	49.7*	171.2*
O=C(CNC(=O)c1ccc2c(c1)OCO2)N/N=C/c1cc(Br)ccc1O	1.0	-4.2	60.7*	/	81.0*	51.6*	58.5*	47.0*
O=C(CC1SC(N2CCOCC2)=NC1=O)Nc1ccccc1Cl (stereo not given)	0.0	-1.6	/	1.4	-9.1	-10.1	/	/
Cc1ccc(CNC(=O)Cc2ccc(Br)cc2)cc1	-0.3	-0.5	2.3	60.3	-3.2	21.9	/	/
Cc1ccc(CNC(=O)c2ccc3c(=O)n4c(-c5ccc(C)cc5)csc4nc3c2)cc1	2.7	-1.2	1.6	/	10.9	56.9*	44.0*	89.8*
COc1ccc(C(=O)CC(=O)C(=O)Nc2ccc(Cl)cc2)cc1	3.6	0.6	-3.0	6.4	4.9	/	/	/
CC(=O)OC[C@H]1O[C@@H](n2ncc(=O)[nH]c2=O)[C@H](OC(C)=O)[C@@H]1OC(C)=O	-1.2	2.0	-3.9	21.6	-2.9	79.8*	59.1*	31.6
Cc1sc2ncnc(N3CCC(C(=O)N(C)CC(=O)Nc4ccc(Cl)c(C(F)(F)F)c4)CC3)c2c1C	-1.0	/	-0.6	96.0*	/	80.8*	54.7*	29.0
Cc1[nH]c2ccccc2c1C(=O)C(=O)NCCOc1ccccc1	-0.2	-0.6	-27.0	-1.1	-15.9	-9.9	/	/
CCOC(=O)C(C)NC(=O)c1cn(-c2ccc(OC)cc2)c(=O)c2ccccc12 (stereo not given)	-1.7	-1.7	-3.7	-11.5	-4.9	20.2	/	/
Cc1ccc(S(=O)(=O)c2c(C)nn(C(C)(C)C)c2OC(=O)C2CCCC2)cc1	-2.9	10.2*	1.8	32.7	-12.3	69.9*	23.6	/
c1ccc(C(Cc2nc(-c3cccnc3)no2)c2ccccc2)cc1	1.1	1.0	-1.0	-20.6	1.9	-13.4	/	/
O=C1c2ccccc2NC(c2ccc(-c3ccc(C(F)(F)F)cc3)o2)N1O (stereo not given)	-0.9	23.1*	/	/	70.8	67.3*	48.6*	41.8*
CC1Cc2ccccc2N1S(=O)(=O)c1cccc(C(=O)N2CCN(c3ncccn3)CC2)c1 (stereo not given)	5.0	2.5	-1.2	50.6	0.9	90.3*	89.3*	55.1*
COc1cc([N+](=O)[O-])cc(/C=N/NC(=O)C(C)Nc2cccc3ccccc23)c1O (stereo not given)	9.4	5.9	39.0	22.8	22.9	34.0	/	/
COc1ccc(Nc2nc(Nc3ccc(OC)cc3)nc(SC3=NCCS3)n2)cc1	-1.7	3.5	34.8	-18.8	4.0	74.4*	-7.6	/
CCOc1ccc(NCc2cc3c(C(C)(C)C)nn(-c4ccccc4)c3[nH]c2=O)cc1	3.8	-21.2	-7.2	21.0	-16.3	95.8*	23.1	90.7*
SMILES	MPTP inh	GRIN3A LBD mod	SKKanGAS inh	CSC inhib	Beta apoptosis	Mdm2 MdmX PPI	Mdm2-MdmX conf	FLuc counter
CN(C)CCCN(C(=O)c1ccc(C(=O)c2ccccc2)cc1)c1nc2cc3c(cc2s1)OCO3	0.2	1.0	2.1	16.9	-5.8	74.7*	48.2*	31.7
Cc1ccccc1CNC(=O)c1ccc2sc([C@H]3C[C@H](O)[C@@H](CO)O3)nc2c1	-0.1	/	/	/	/	/	/	/
Cc1onc(-c2ccccc2)c1C(=O)NCc1ccccc1F	0.6	-1.8	-7.0	-30.8	-0.2	-0.9	/	/
O=c1cc(-c2ccc(O)c(O)c2)oc2cc(O)cc(O)c12	4.8	9.9	1.3	-4.3	/	3.9	/	/
CC(=O)c1cccc(NC(=O)c2cc(-c3ccncc3)nc3ccccc23)c1	0.7	-0.4	/	3.4	4.5	36.9	/	/
CCOC(=O)C1=C(C)OC(N)=C(C#N)C1c1cc(OC)c2c(c1)OCO2 (stereo not given)	-3.8	4.2	1.8	-2.8	-7.6	-0.9	/	/
NC(=O)N=Nc1c2[nH]c3ccccc3nc-2c2ccccc12	1.8	-0.2	72.1*	58.4	62.4	81.6*	52.4*	65.4*
Nc1ccc(C(=O)n2c3ccccc3c3ccccc32)cc1	0.9	-0.1	15.5	17.5	10.3	60.4*	57.5*	62.6*
COc1ccc(C)cc1S(=O)(=O)NC(C)C(=O)NC1CC1 (stereo not given)	1.9	0.7	1.0	6.1	-5.7	-7.1	/	/
CN(C)C/C=C(\c1ccc(Br)cc1)c1cccnc1	2.6	5.7	/	-15.3	-7.0	-2.5	/	/
CCOC(=O)c1c(NC(=O)CSc2ncccn2)sc2c1CC(C)(C)NC2(C)C	-0.1	-2.3	-2.8	-16.6	-7.2	35.2	/	/
Cc1c(C(=O)N2CCCCC2CCN2CCCC2=O)oc2c(F)cccc12 (stereo not given)	0.0	1.8	-8.3	7.3	-2.7	11.3	/	/
CN(Cc1ccon1)C(=O)C1CCC(=O)N(CCc2ccc(Cl)cc2)C1 (stereo not given)	-1.8	0.1	-1.5	/	/	-2.6	/	/
Cc1ccc(-n2cc(-c3ccccc3)c3c(NN4CCOCC4)ncnc32)cc1	0.1	-5.0	1.7	72.1	8.4	17.6	/	/
COc1ccc(C(C(=O)NCC2CCCO2)N(Cc2cccs2)C(=O)c2snc(C(N)=O)c2N)cc1 (stereo not given)	1.8	-1.5	-3.1	15.8	-3.0	52.4*	49.0*	87.8*
CCCCNC(=O)Cn1c(=O)c2c(ncn2CC)n(Cc2ccccc2)c1=O	0.3	1.4	-1.0	-10.4	-6.0	-9.6	/	/

Compound activity (PubChem BioAssay)
